Structures are written as SMILES. About 83,000 compounds went through this panel and 20% of them were active in at least one assay; those are over-represented in the sample as a whole.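 Treatment: one concentration, 48 hours, 96-well format. Scoring: percent growth, with anything below 10 considered active.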 A number with no mark means an inactive call. The source made the active and inactive calls.

Experiment in all cases: NCI-60 one-dose screen, 48 h (100 = growth as untreated, 0 = no growth, -100 = all killed)
One assay concerns NCI-H23 lung. To be noted: 10 µM unless noted.
The next assay deals with NCI-H226 lung. To be noted: 10 µM unless noted.
For the next assay, the system named is NCI-H322M lung. Conditions: 10 µM unless noted.
A further assay has as its system HOP-62 NSCLC. To be noted: 10 µM unless noted.
The subject of the next assay is NCI-H460 lung. To be noted: 10 µM unless noted.
For the next assay, the system named is NCI-H522 lung. To be noted: 10 µM unless noted.
The subject of a further assay is A549/ATCC NSCLC. To be noted: 10 µM unless noted.
In the next assay the test system is 786-0 renal. To be noted: 10 µM unless noted.
The test system of a further assay is COLO 205 colon. Conditions: 10 µM unless noted.
The test system of the next assay is DU-145 prostate. Conditions: 10 µM unless noted.
For a further assay, the system named is K-562 leukemia. To be noted: 10 µM unless noted.
The test system of another assay is MALME-3M melanoma. Conditions: 10 µM unless noted.
The test system of the next assay is MDA-MB-231 breast. Conditions: 10 µM unless noted.
A further assay concerns RXF 393 renal. Conditions: 10 µM unless noted.
A further assay concerns SF-268 CNS. Conditions: 10 µM unless noted.
The next assay concerns SF-295 CNS. To be noted: 10 µM unless noted.
The test system of a further assay is SF-539 CNS. To be noted: 10 µM unless noted.
Another assay has as its system M14 melanoma. Conditions: 10 µM unless noted.
Another assay has as its system HOP-92 NSCLC. To be noted: 10 µM unless noted.
Another assay relates to UACC-257 melanoma. To be noted: 10 µM.

For the molecule `CCC(C)[C@H]1OC(=O)[C@H](C(C)C)N(C)C(=O)[C@@H](C(C)C)OC(=O)[C@H](C(C)C)N(C)C(=O)[C@@H](C(C)CC)OC(=O)[C@H](C(C)C)N(C)C1=O` (stereo partly specified), the growth with NCI-H23 lung was 8.83% (active); with NCI-H226 lung it was 19.2%; in the assay on NCI-H322M lung, 8.61% (active); in the assay with HOP-62 NSCLC, 8.79% (active); in the assay with NCI-H460 lung, 9.08% (active); with NCI-H522 lung, -2.93% (active). Also, the growth is 12.9% in the assay on A549/ATCC NSCLC; 10.4% in the assay with 786-0 renal; -91.8% (active) with COLO 205 colon; 22% in the assay with DU-145 prostate; 8.02% (active) with K-562 leukemia; 7.55% (active) in the assay on MALME-3M melanoma. In addition, the growth is 2.72% (active) in the assay on MDA-MB-231 breast; 17.2% in the assay with RXF 393 renal; 22.1% in the assay on SF-268 CNS; 6.32% (active) in the assay with SF-295 CNS; 13.8% with SF-539 CNS; 17.6% in the assay with M14 melanoma.
For `Cc1cc(O)c(=O)cc2c1C[C@H]1CC(C)(C)/C=C/C[C@]3(C)Oc4cc(=O)c(O)cc(C)c4C[C@H]3C[C@H](O)[C@@]1(C)O2`, the growth in the assay with NCI-H23 lung is -10.9% (active); with NCI-H226 lung it was 14.7%; in the assay on HOP-62 NSCLC it was -12.4% (active); in the assay on NCI-H460 lung, 0.132% (active); in the assay with HOP-92 NSCLC, -16.1% (active); in the assay on NCI-H522 lung, -26.9% (active). Further, the growth in the assay with A549/ATCC NSCLC was -0.223% (active); in the assay with 786-0 renal, -24.3% (active); in the assay on COLO 205 colon, -10.3% (active); with DU-145 prostate it was 16.1%; with K-562 leukemia it was -42.7% (active); in the assay with MALME-3M melanoma, -8.22% (active). The growth with MDA-MB-231 breast is 17.4%; in the assay with RXF 393 renal, 5.24% (active); with SF-268 CNS, 16.6%; in the assay with SF-295 CNS, 4.92% (active); in the assay on SF-539 CNS, 7.55% (active).
With `Oc1ccccc1-c1nnc(SCc2ccc(O)c3ncccc23)o1`, the growth is 23.5% in the assay on NCI-H23 lung; 67.5% in the assay on NCI-H226 lung; 64.2% in the assay on NCI-H322M lung; 31.1% in the assay on HOP-62 NSCLC; 5.53% (active) in the assay on NCI-H460 lung; 20.7% in the assay with NCI-H522 lung. In addition, the growth is 27.5% with A549/ATCC NSCLC; 32.2% with 786-0 renal; 113% with COLO 205 colon; 29.6% in the assay with DU-145 prostate; 19.8% in the assay on K-562 leukemia; 30.3% with MALME-3M melanoma. Also, the growth in the assay with MDA-MB-231 breast was 60.6%; with RXF 393 renal, 29.4%; with SF-268 CNS, 34.1%; with SF-295 CNS, 15.3%; with SF-539 CNS it was 37%; in the assay on UACC-257 melanoma, 25.2%. The growth in the assay with M14 melanoma was 27.4%.
In the case of `C#CCOc1ccc(/C=N/Nc2nc(-c3cc4cc(Br)cc(Br)c4oc3=O)cs2)cc1`, the growth was 94.6% in the assay on NCI-H23 lung; 93.8% in the assay with NCI-H226 lung; 103% with NCI-H322M lung; 105% in the assay with HOP-62 NSCLC; 101% with NCI-H460 lung; 95% in the assay with NCI-H522 lung. For the same molecule, the growth is 97% with A549/ATCC NSCLC; 99.7% in the assay on 786-0 renal; 100% in the assay with COLO 205 colon; 96.1% with DU-145 prostate; 90.7% with K-562 leukemia; 109% in the assay on MALME-3M melanoma. Moreover, the growth in the assay with MDA-MB-231 breast is 96%; in the assay with RXF 393 renal, 114%; in the assay on SF-268 CNS, 84.8%; in the assay on SF-295 CNS it was 91.4%; in the assay with SF-539 CNS, 84.4%; in the assay on UACC-257 melanoma it was 106%. Further, the growth in the assay with M14 melanoma is 98.2%.
On to `COc1ccc(/C=C/C(=O)c2nnn(-c3ccc(Br)cc3)c2C)cc1OC`, for which the growth is 59.9% with NCI-H23 lung; 70.7% in the assay on NCI-H226 lung; 95.3% in the assay on NCI-H322M lung; 88.1% with HOP-62 NSCLC; 84.3% in the assay on NCI-H460 lung; 73.6% in the assay with A549/ATCC NSCLC. Moreover, the growth with 786-0 renal was 93.5%; in the assay with COLO 205 colon, 90.4%; in the assay with DU-145 prostate it was 73.5%; in the assay with K-562 leukemia, 19.2%; with MALME-3M melanoma it was 83%; in the assay on MDA-MB-231 breast, 83.3%. The growth in the assay on RXF 393 renal was 80.3%; in the assay on SF-268 CNS, 89.4%; with SF-295 CNS it was 80.2%; in the assay with SF-539 CNS, 83.7%; in the assay with UACC-257 melanoma it was 85.3%; in the assay on M14 melanoma, 60.4%.
In the case of `COc1cc(-c2nc(SCc3ccc(C)cc3)[nH]c(=O)c2C#N)ccc1OCc1ccccc1`, the growth in the assay on NCI-H23 lung was 106%; in the assay on NCI-H226 lung it was 96.2%; with NCI-H322M lung, 104%; with HOP-62 NSCLC it was 104%; with NCI-H460 lung, 104%; in the assay with NCI-H522 lung, 95.6%. The growth with A549/ATCC NSCLC is 102%; in the assay on 786-0 renal, 103%; in the assay on COLO 205 colon it was 119%; with DU-145 prostate, 106%; in the assay on K-562 leukemia it was 87.9%; in the assay on MALME-3M melanoma, 94.5%. For the same molecule, the growth in the assay on MDA-MB-231 breast was 104%; in the assay on RXF 393 renal, 108%; with SF-268 CNS, 97.6%; in the assay with SF-295 CNS, 106%; in the assay on SF-539 CNS, 101%; in the assay on UACC-257 melanoma, 96.9%. For the same molecule, the growth in the assay on M14 melanoma was 105%.
Turning to `CNC(=O)c1cc(Oc2ccc3nc(NC(=O)c4ccc(CN5CCN(C)CC5)c(C(F)(F)F)c4)sc3c2)ccn1`, the growth was 51.8% in the assay on NCI-H23 lung; 72.7% in the assay with NCI-H226 lung; 94.5% in the assay with NCI-H322M lung; 73.5% in the assay on HOP-62 NSCLC; 53.2% in the assay with NCI-H460 lung; 79.3% in the assay on NCI-H522 lung. The growth was 66.4% with A549/ATCC NSCLC; 22.3% in the assay on 786-0 renal; -29.9% (active) with COLO 205 colon; 79.3% with DU-145 prostate; 11.7% in the assay on K-562 leukemia; -5.19% (active) in the assay on MALME-3M melanoma. Further, the growth was 77.5% in the assay on MDA-MB-231 breast; 46.7% in the assay with RXF 393 renal; 74.6% in the assay on SF-268 CNS; 36% in the assay on SF-295 CNS; 25% with SF-539 CNS; 20.4% with UACC-257 melanoma. Moreover, the growth with M14 melanoma is 0.73% (active).
Regarding `O=C(NCCCNc1cc(-c2cn(-c3ccccc3)nc2-c2cccc(O)c2)ccn1)Nc1cc(C(F)(F)F)cc(C(F)(F)F)c1`, the growth in the assay on NCI-H23 lung was 83.2%; in the assay with NCI-H226 lung, 79.6%; in the assay on NCI-H322M lung it was 90.3%; in the assay on HOP-62 NSCLC, 78.2%; in the assay on NCI-H460 lung, 61.3%; in the assay on NCI-H522 lung, 89.5%. Moreover, the growth was 67.1% with A549/ATCC NSCLC; 63.2% in the assay with 786-0 renal; 80.4% in the assay with COLO 205 colon; 95.8% in the assay with DU-145 prostate; 50.7% with K-562 leukemia; 67% with MALME-3M melanoma. In addition, the growth with MDA-MB-231 breast is 66.8%; in the assay with RXF 393 renal, 8.69% (active); with SF-268 CNS, 60.6%; with SF-295 CNS, 45.3%; with SF-539 CNS it was 74.9%; in the assay with UACC-257 melanoma it was 82.3%.
In the case of `O=C(NNc1nc2cc(F)c(F)cc2n2cccc12)c1ncccn1`, the growth in the assay with NCI-H23 lung is 20.3%; in the assay on NCI-H226 lung it was 14%; in the assay with NCI-H322M lung it was 28.7%; in the assay on HOP-62 NSCLC, 19.9%; in the assay with NCI-H460 lung, 10.6%; in the assay with NCI-H522 lung, 13.7%. The growth is 21.1% with A549/ATCC NSCLC; 8.17% (active) in the assay with 786-0 renal; 20.5% in the assay on COLO 205 colon; 26.8% in the assay on DU-145 prostate; 20.8% in the assay on K-562 leukemia; 32.7% in the assay with MALME-3M melanoma. The growth in the assay on MDA-MB-231 breast is 42.1%; in the assay on RXF 393 renal, 48.8%; in the assay with SF-268 CNS it was 17.3%; in the assay on SF-295 CNS, 14.7%; in the assay on SF-539 CNS it was 10.9%; in the assay on UACC-257 melanoma, 14.5%. Also, the growth in the assay with M14 melanoma was 1.46% (active).

These data come from PubChem BioAssay (NCI).
